{
  "source": "PubChem BioAssay (NCI)",
  "note": "“And” between values parts separate entries of the source, which are not always exact repeats. Identical values can stand only once. This is part of a sample that, as a whole, favours compounds with a hit. Of some 83,000 tested, about 20% had one in any assay.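 Treatment: one concentration, 48 hours, 96-well format. Scoring: percent growth, with anything below 10 considered active.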 The source made the active and inactive calls.",
  "data": [
    {"test_system": "HL-60(TB) leukemia", "test": "NCI-60 one-dose screen, 48 h (100 = growth as untreated, 0 = no growth, -100 = all killed)", "settings": "10 µM unless noted", "values": [
      {"molecule": "Cc1cc(NS(=O)(=O)c2ccc(NC(=O)CSc3nc4ccccc4c(=O)n3-c3ccccc3)cc2)no1", "growth": "110% (inactive)"},
      {"molecule": "O=C(CSc1nc2ccccc2c(=O)n1-c1ccccc1)Nc1ccc(-c2nc3ccc([N+](=O)[O-])cc3[nH]2)cc1", "growth": "89.3% (inactive)"},
      {"molecule": "COc1ccc(/C=C/C(=O)c2cccc(NC(=O)CSc3nc4ccccc4c(=O)n3-c3ccccc3)c2)cc1OC", "growth": "98.9% (inactive)"},
      {"molecule": "CCCCc1nc2c(N)nc3ccccc3c2n1Cc1ccc(OC)cc1", "growth": "31% (inactive)"},
      {"molecule": "CC1OC(O[C@@H]2[C@H](O)C(CO)OC(O[C@H]3COC(O[C@H]4CC[C@]5(C)[C@H]6CC[C@]78OC[C@@]9(CC[C@](C)(C=O)C[C@H]97)C(=O)C[C@@]8(C)[C@]6(C)CC[C@H]5C4(C)C)[C@@H](O)[C@@H]3O)[C@H]2OC2OC[C@@H](O)[C@@H](O)[C@@H]2O)[C@@H](O)[C@@H](O)[C@H]1O", "note": "(stereo not given in full)", "growth": "101% (inactive)"},
      {"molecule": "O=C(Cn1cc(CN2C(=O)c3ccc([N+](=O)[O-])cc3C2=O)nn1)Nc1ccccc1Br", "growth": "101% (inactive)"},
      {"molecule": "CCOC(=O)C(=O)CC(=O)N1C(=S)NC(=O)C1CC(C)C", "note": "(stereo not given)", "growth": "111% (inactive)"},
      {"molecule": "Cc1ccc(-c2nnc(SCc3ccc(O)c4ncccc34)o2)cc1", "growth": "4.59% (active)"},
      {"molecule": "COc1cc(-c2nc(-c3ccccc3)[nH]c2-c2ccnc(NCCCNS(=O)(=O)c3ccc(C(F)(F)F)cc3)n2)ccc1Cl", "growth": "13.9% (inactive) and 37.8% (inactive)"},
      {"molecule": "CCOc1cccc(-c2nc3sccn3c2-c2ccnc(S(C)(=O)=O)n2)c1", "growth": "36.9% (inactive)"}
    ]}
  ]
}
